# Data: the supplement of paper PMC6763611
# Test system: Plasmodium falciparum NF54
# Experiment: growth inhibition relative to untreated control; higher = more inhibition
# Conditions: 72 h
# Summary of the method: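 Growth inhibition was measured by SYBR Green fluorescence, normalised to untreated wells and corrected for background from uninfected erythrocytes. The parasites were P. falciparum NF54 ring stages (1% hematocrit, 1% parasitemia) exposed to single 5 μM or 1 μM doses of test compounds for 72 h at 37 °C, in either minimal RPMI or minimal RPMI containing 2.2 μM folate, 7.3 μM pABA, 7.3 μM pHBA, 111 μM tyrosine, 90 μM phenylalanine and tryptophan.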
# [1] = 1 µM, MM + chorismate end-products (CM screening medium)
# [2] = 5 µM, MM + chorismate end-products (CM screening medium)
Compound,growth inhibition [1] [%],"growth inhibition (1 µM, minimal medium (MM)) [%]",growth inhibition [2] [%],"growth inhibition (5 µM, minimal medium (MM)) [%]"
Cc1cc2ccccc2n1CC(=O)N1CC(C(=O)N2CCCCC2)Oc2ccccc21 (configuration not stated),97.2,95.9,96.1,98
Cc1ccc2[nH]c3c(NCCN(C)C)ncnc3c2c1,97.6,96.5,98.1,95.7
COc1ccc(-c2cc(NC(=O)c3ccc(F)cc3Cl)ccc2OC)cc1,8.71,13.2,< 0,< 0
COc1ccc2nc(C)cc(OCC(=O)NCc3ccccc3)c2c1,25.1,2.13,21.9,2.43
Cc1cc(C)cc(COc2ccc3c(C)c(CCC(=O)O)c(=O)oc3c2C)c1,22.5,15.7,< 0,< 0
Cc1nn2c(O)c3c(nc2c1-c1ccc(F)cc1)CCCC3,11,13.4,36.7,24.6
NCC(=O)N1CCn2c(nc(-c3ccccc3)c2Nc2ccc3c(c2)OCO3)C1,99.3,> 100,> 100,93.2
COc1cccc(-n2nnnc2S(=O)(=O)Cc2ccccc2)c1,13.8,3.94,65.6,< 0
CS(=O)(=O)c1ccccc1C(=O)N(Cc1ccccc1)c1ccccc1,35.9,7.57,< 0,< 0
Cc1cc(NCC(C)C)c2[nH]nc(-c3ccccc3)c2n1,89.6,94.3,99.7,87.9
COc1ccc(C2=NCCN2)cc1-c1cn(-c2cccc(C3=NCCN3)c2)nn1,84.5,80.4,> 100,91.6
Cc1cc(C)nc(-n2nc(C)cc2Nc2ccccc2)n1,16.6,9.77,69.8,34.2
Cc1ccc2[nH]c(C3CCCNC3)c(-c3ccncc3)c2c1 (configuration not stated),97.7,97.5,> 100,97.4
FC(F)(F)c1nnc2ccc(Cl)nn12,8.81,7.29,< 0,8.78
CCN(CC)CCCCCCNc1cc(OC)cc2c(C)ccnc12,93.3,92.8,81.2,91.2
c1ccc2c(c1)CN(CC1CC1)CC1(CCN(Cc3c[nH]c4cnccc34)CC1)O2,99,97.8,93.1,87.4
O=C(c1ccc(F)cc1)N(CCNc1ccccc1)c1ccccc1,< 0,< 0,58.9,4.16
CCS(=O)(=O)N(Cc1ccco1)Cc1cc2ccc(C)cc2nc1O,44,33.5,87.4,94.5
O=C(Nc1nc(-c2ccccn2)cs1)C1CC1c1ccccc1F (configuration not stated),16,< 0,54.3,26.1
C[C@H](C(N)=O)N1CCCC[C@@H]1c1ccc(OCc2cccc(F)c2)cc1,45.1,< 0,14.2,15.9
CCOc1ccccc1NC(C)C(=O)Nc1cc(C(F)(F)F)ccc1N1CCOCC1 (configuration not stated),76,64.5,91.6,96.1
COc1ccc(S(=O)(=O)Nc2ccc(CN3CCN(C(=O)c4cccc(C#N)c4)CC3)cc2)cc1,0.529,< 0,41.6,13.7
Oc1c(I)cc(I)c2cccnc12,39.4,9.57,< 0,< 0
CC(C)(C)C(=O)N(CCCCCCN1C[C@H](O)[C@@H](O)[C@H](O)[C@H]1CO)C1CCCCCC1,28.4,< 0,< 0,< 0
COc1cc(C2=NCCN2)cc2cc(-c3ccc(C4=NCCN4)cc3)oc12,78,> 100,98.4,100

Compound,growth inhibition [1] [%],"growth inhibition (1 µM, minimal medium (MM)) [%]",growth inhibition [2] [%],"growth inhibition (5 µM, minimal medium (MM)) [%]"
CC1CCCCN1C(=O)NCCc1coc(-c2ccc(F)cc2)n1 (configuration not stated),< 0,8.79,< 0,< 0
CCC(=O)Nc1ccccc1C(=O)Nc1ccccn1,< 0,< 0,< 0,< 0
C[C@]1(COc2ccc(N3CCC(Oc4ccc(OC(F)(F)F)cc4)CC3)cc2)Cn2cc([N+](=O)[O-])nc2O1,2.53,3.49,21.9,9.3
Cc1nn(C)cc1C(C)Nc1nncc(-c2ccc(C(F)(F)F)cc2)n1 (configuration not stated),94.7,97.4,99.9,91.7
Cc1cccc(NC(=O)c2cc(S(=O)(=O)N(C)c3ccc(F)cc3)ccc2Cl)n1,86.6,82.9,87.9,91.5
COc1cc2ncnc(NC3CCN(Cc4ccccc4)CC3)c2cc1OC,98.1,95.5,99.3,92.2
CC1COC2(CCN(c3nc(=O)c4cc(C(F)(F)F)cc([N+](=O)[O-])c4s3)CC2)O1 (configuration not stated),6.95,12.6,14.7,< 0
CC(C)/N=c1\cc2n(-c3ccc(Cl)cc3)c3ccccc3nc-2cc1Nc1ccc(Cl)cc1,91.5,89.1,90,94.1
CN(C)CCNC(=O)N1CCCN(c2ncnc3cc(-c4ccccc4)sc23)CC1,72.9,99.2,> 100,87
COc1ccc(N(CCc2cccc(C)n2)C(C)=O)cc1,16.2,< 0,< 0,< 0
COc1ccc(Cl)cc1NC(=O)CN(C)C(=O)c1cnn(-c2ccccc2)n1,98.1,95.6,85,98.3
FC(F)(F)c1cc(NCCc2ccccc2)nc(-c2ccccn2)n1,37.2,0.647,0.0785,< 0
COCC(C)NC(=O)CSc1ncnc2sc(-c3ccccc3)cc12 (configuration not stated),11.3,< 0,< 0,< 0
CCOc1ccc2cc(-c3nn(C(C)(C)C)c(N)c3C(N)=O)cnc2c1,11,18.1,3.3,< 0
CN1CCN(c2cc(-c3ccc(F)cc3)nc(-c3ccncc3)n2)CC1,79.9,95.3,92.9,96.5
COc1ccc(-c2cnc3ccc(N4CCCC4)nn23)cc1OC,79.9,78,96.8,82.4
Cc1cc(O)nc(-n2nc(C)cc2C)n1,5.27,< 0,< 0,< 0
O=C(CCC1CCCCC1)Nc1cccc(-c2nnc(-c3ccco3)o2)c1,14.2,9.19,< 0,< 0
Cc1ccc(-c2cc(C(=O)Nc3cccnc3)c3cc(Br)ccc3n2)cc1,92.4,95.2,98.3,86.3
O=C(N[C@H](Cc1ccccc1)C(=O)Nc1ccccc1N1CCOCC1)c1cccs1,6.47,2.12,47.7,27.5
CCOC(=O)c1noc(N)c1-c1ccccc1,59.8,12.2,44.4,0.705
NC(CC(=O)c1ccc(Cl)cc1Cl)C(Cl)(Cl)Cl (configuration not stated),< 0,11.5,18.3,23
CC1CC1C(=O)NC1CCN(CC2(c3ccccc3)CCCCC2)CC1 (configuration not stated),96.1,94.5,90.8,92
CC(C)(C)[C@H]1CC[C@H](CC2=C(O)C(=O)c3ccccc3C2=O)CC1,97.5,95.2,94.8,93.4
O=C(NCc1cc(Cl)cc(Cl)c1)c1c(C(F)(F)F)nc2ccccn12,2.45,10.6,31.8,9.63

Compound,growth inhibition [1] [%],"growth inhibition (1 µM, minimal medium (MM)) [%]",growth inhibition [2] [%],"growth inhibition (5 µM, minimal medium (MM)) [%]"
NS(=O)(=O)c1cncc(-c2ccc3nccc(-c4cn[nH]c4)c3n2)c1,83.8,> 100,92.8,94.8
COc1ccccc1CNC(=O)c1cc(C2CC2)nc2c1cnn2C(C)C,82.9,79.8,87.1,91.4
CCc1ccc(S(=O)(=O)Nc2cc(CN3CCN(CCC(C)C)CC3)ccc2C)cc1,31.6,4.88,64.6,13.6
Cc1cccc(Cn2ccc(NC(=O)c3ccc4c(c3)OCO4)n2)c1,18.2,6.8,12.8,17.9
Cc1nc(-c2ccccn2)nc(NCCc2ccc(S(C)(=O)=O)cc2)c1Cl,32.5,< 0,8.44,< 0
NCCN(C(=O)c1ccc(Cl)cc1Cl)c1ccc(OCc2ccc(Cl)cc2)cc1,33.8,27.2,97.9,91.1
Clc1cccc(C(c2ccc(CN3CCNCC3)cc2)n2ccnc2)c1 (configuration not stated),93.2,> 100,93.5,91.5
O=C(Nc1ccccc1)c1ccc(-c2cc3ccncc3cc2OC2CCNCC2)s1,98.5,> 100,96.1,94.6
Brc1c(-c2ccc3c(c2)OCO3)nc2ncccn12,< 0,< 0,29.5,< 0
c1ccc(Oc2ccc(-c3cc(N4CCOCC4)[nH]n3)cc2)cc1,> 100,< 0,7.27,< 0
C[C@H]1c2cccc(O)c2C(=O)C2=C(O)[C@]3(O)C(=O)C(C(N)=O)=C(O)[C@@H](N(C)C)[C@@H]3[C@@H](O)[C@@H]21,50.6,50.7,41,< 0
CN1CCCC1CCO[C@](C)(c1ccccc1)c1ccc(Cl)cc1 (some centres not stated),96.4,94.5,98,93.3
CN1CCC(NCc2cccc(-c3ccc(S(=O)(=O)NCc4ccccc4)cc3)c2)CC1,96.4,> 100,96,94.2
CC(C)C(NC(=O)Cc1cccc2ccccc12)C(=O)Nc1cccc(C#N)c1 (configuration not stated),89.9,86.3,79.3,91
CC1CS(=O)(=O)CCN1/N=C/c1ccc([N+](=O)[O-])o1 (configuration not stated),< 0,0.769,< 0,< 0
Cc1cc(Nc2ccncc2)n2nc(C)c(-c3ccccc3Cl)c2n1,95.7,94.2,94,92.2
CCOc1ccc(-c2nc(CNCCc3ccc(F)cc3)cs2)cc1,2.22,38.5,28.1,27.2
c1ccc(C[C@@H]2CN(c3nccc(Oc4ccc(-n5ccnc5)cc4)n3)CCN2)cc1,98.3,97.5,95.3,95.3
CCC(C)NC(=O)c1ccc(NC(=O)C2(c3ccccc3)CCCC2)cc1 (configuration not stated),58,17.8,61.1,65.4
Cc1nc2ccccn2c1C(=O)NCc1ccc(Cl)cc1,1.31,< 0,31,10.3
CCOc1ccc(-c2nc(NC(=O)CS(=O)(=O)c3ccccc3)sc2C)cc1,96.4,95.3,95.3,92.6
CNC(=O)c1cc(S(=O)(=O)N2CCN(c3ccccn3)CC2)cs1,98.3,96.6,90.2,90.9
CC(=O)NC[C@H]1CN(c2ccc(N3CCSCC3)c(F)c2)C(=O)O1,21.8,32.5,< 0,< 0
